# Test results: PubChem BioAssay (EPA / NIEHS)
# Where “and” joins values, the source holds several entries; their conditions need not be identical. Equal values may be shown once. Results filed as inconclusive are left out. Calls of active or inactive are those of the source. How the source made its calls: active means hit-call score of the fitted dose curve at least 0.9, where 1 is the maximum; inconclusive means response in the unintended direction; inactive means score below 0.9.
# Legend:
# [1] = ACEA_ER_AUC_viability: ACEA Biosciences xCELLigence Real-Time Cell Analysis on Estrogen Receptor Agonism for Viability (AID 2283782);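 further: hit means loss of impedance signal meaning reduced cell growth or viability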
# How it was run: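 Read-out: real-time electrical impedance (RT-CES) area under curve, loss of signal taken as reduced viability, normalized to DMSO baseline. T-47D cells, charcoal-stripped serum medium, compounds up to 100 uM final, continuous exposure, 80 h.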
# [2] = system: turtle Estrogen Receptor (ESR1), gene 101933533; test: ATG_trERa_XSP1: Attagene TRANS-FACTORIAL Multi-Species (XSP1) HepG2 Assay for turtle Estrogen Receptor (ESR1) (AID 2283781)
# How it was run: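 Transfect HepG2 with reporter units → dose chemical 24 h (medium has 3 nM 6-alpha-fluorotestosterone) → isolate RNA, RT-PCR → FAM primer extension, HpaI digest → capillary electrophoresis; gain of signal vs DMSO.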
# [3] = system: turtle Androgen Receptor (AR), gene 101947425; test: ATG_trAR_XSP1: Attagene TRANS-FACTORIAL Multi-Species (XSP1) HepG2 Assay for turtle Androgen Receptor (AR) (AID 2283786)
# How it was run: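 Partial androgen stimulation is provided by 3 nM 6-alpha-fluorotestosterone in a multi-species trans-factorial panel expressing a turtle AR–GAL4 fusion in HepG2. After 24 h, reporter mRNA is measured by RT-PCR and capillary electrophoresis and fitted upward against DMSO.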
# [4] = ATG_M_06_XSP1: Attagene TRANS-FACTORIAL Multi-Species (XSP1) HepG2 Assay for M06 Transcription Factor (Internal Marker) (AID 2283790)
# How it was run: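 This background-control readout tracks M06 reporter mRNA, measured by RT-PCR and capillary electrophoresis. HepG2 cells transiently carrying the GAL4-UAS reporter panel were dosed for 24 h with 3 nM 6-alpha-fluorotestosterone added for partial AR stimulation; increases were scored relative to DMSO.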
# [5] = ATG_M_61_XSP1: Attagene TRANS-FACTORIAL Multi-Species (XSP1) HepG2 Assay for M61 Transcription Factor (Internal Marker) (AID 2283797)
# Method: ATG_XSP1_multi-species_TRANS is a cell-based, multiplexed assay created by modifying the existing Attagene TRANS-FACTORIAL system to include a panel of nuclear receptors from some or all the following species: human (Homo sapiens), mouse (Mus musculus), frog (Xenopus laevis), zebrafish (Danio rerio), chicken (Gallus gallus), and turtle (Chrysemys picta). The ECOTOX-FACTORIAL format uses HepG2, a human liver cell line, with measurements taken at 24 hours after chemical dosing in a 24-well plate. Xsp1 included 3 nM 6-alpha-fluorotestosterone to partially stimulate the androgen receptor.ATG_M_61_XSP1 is one of 29 assay components measured or calculated from the ATG_XSP1_multi-species_TRANS assay. It is designed to make measurements of mRNA induction, a form of inducible reporter, as detected with fluorescence intensity signals by Reverse transcription polymerase chain reaction (RT-PCR) and Capillary electrophoresis technology.This assay endpoint, ATG_M_61_XSP1, was analyzed in the positive analysis fitting direction relative to DMSO as the negative control and baseline of activity. Using a type of inducible reporter, measures of mRNA for gain-of-signal activity can be used to understand the background control at the transcription factor-level as they relate to the gene. Furthermore, this assay endpoint can be referred to as a secondary readout, because this assay has produced multiple assay endpoints where this one serves a background control function. To generalize the intended target to other relatable targets, this assay endpoint is annotated to the background measurement intended target family, where the subfamily is internal marker.
# Human liver HepG2 cells are transiently transfected with multiple reporter transcription units (MRTUs) in 6-well plates using FuGene 6 reagent (Roche; 3 ml FuGene/1 mg DNA). The MRTU constructs are regulated by a cis-regulating element (promoter). […] A major difference between the CIS and TRANS system is that in CIS activities of endogenous TFs are measured, whereas the TRANS assay evaluates changes in activities of exogenous, chimeric NR-Gal4 proteins. […] At the end of 24 hour incubation, total RNA was isolated using TriZol reagent (Invitrogen). The isolated RNA is then reverse-transcribed using oligo(dT) primer and Mo-MLV reverse transcriptase (Invitrogen) with DNAse I (Ambion) treatment for 30 min. […] The fragments were purified using Qiaquick PCR columns (Qiagen), analyzed on an ABI 3130xL genetic analyzer (Applied Biosystems) with peak positions identified by using a set of X-rhodamine (ROX)-labeled MapMarker1000 molecular weight standards (BioVentures). […]
# [6] = target: Estrogen receptor beta (Homo sapiens) (UniProt Q92731); test: ATG_hERb_XSP1: Attagene TRANS-FACTORIAL Multi-Species (XSP1) HepG2 Assay for human Estrogen Receptor (ESR2) (AID 2283788)
# Chain of Estrogen receptor beta (Homo sapiens) (Q92731 whole entry, looked up, the tested form may be a part): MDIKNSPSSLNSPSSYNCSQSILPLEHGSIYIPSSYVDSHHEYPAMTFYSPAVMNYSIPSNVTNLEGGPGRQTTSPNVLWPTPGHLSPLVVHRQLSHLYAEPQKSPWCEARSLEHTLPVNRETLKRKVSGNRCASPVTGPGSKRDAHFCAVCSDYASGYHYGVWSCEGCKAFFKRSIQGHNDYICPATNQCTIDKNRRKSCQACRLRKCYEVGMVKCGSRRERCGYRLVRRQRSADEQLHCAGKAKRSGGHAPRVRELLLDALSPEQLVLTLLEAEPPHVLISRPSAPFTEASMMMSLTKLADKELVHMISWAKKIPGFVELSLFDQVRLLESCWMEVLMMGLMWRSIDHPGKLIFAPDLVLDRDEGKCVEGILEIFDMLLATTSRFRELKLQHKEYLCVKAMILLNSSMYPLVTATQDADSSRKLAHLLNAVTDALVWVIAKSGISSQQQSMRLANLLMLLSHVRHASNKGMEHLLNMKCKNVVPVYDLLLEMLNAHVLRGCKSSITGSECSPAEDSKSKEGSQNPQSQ
# How it was run: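 Transient MRTU transfection of HepG2; ERβ–GAL4 TRANS format; 24 h dosing; 3 nM 6α-fluorotestosterone co-added; RNA → RT-PCR → 6-FAM primer extension → CE; activity vs DMSO.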
# [7] = target: GAL4 Transcription Factor (Internal Marker), GAL4 (gene 855828) (UniProt P04386); test: ATG_GAL4_XSP1: Attagene TRANS-FACTORIAL Multi-Species (XSP1) HepG2 Assay for GAL4 Transcription Factor (Internal Marker) (AID 2283789)
# Chain of GAL4 Transcription Factor (Internal Marker), GAL4 (gene 855828) (P04386 whole entry, looked up, the tested form may be a part): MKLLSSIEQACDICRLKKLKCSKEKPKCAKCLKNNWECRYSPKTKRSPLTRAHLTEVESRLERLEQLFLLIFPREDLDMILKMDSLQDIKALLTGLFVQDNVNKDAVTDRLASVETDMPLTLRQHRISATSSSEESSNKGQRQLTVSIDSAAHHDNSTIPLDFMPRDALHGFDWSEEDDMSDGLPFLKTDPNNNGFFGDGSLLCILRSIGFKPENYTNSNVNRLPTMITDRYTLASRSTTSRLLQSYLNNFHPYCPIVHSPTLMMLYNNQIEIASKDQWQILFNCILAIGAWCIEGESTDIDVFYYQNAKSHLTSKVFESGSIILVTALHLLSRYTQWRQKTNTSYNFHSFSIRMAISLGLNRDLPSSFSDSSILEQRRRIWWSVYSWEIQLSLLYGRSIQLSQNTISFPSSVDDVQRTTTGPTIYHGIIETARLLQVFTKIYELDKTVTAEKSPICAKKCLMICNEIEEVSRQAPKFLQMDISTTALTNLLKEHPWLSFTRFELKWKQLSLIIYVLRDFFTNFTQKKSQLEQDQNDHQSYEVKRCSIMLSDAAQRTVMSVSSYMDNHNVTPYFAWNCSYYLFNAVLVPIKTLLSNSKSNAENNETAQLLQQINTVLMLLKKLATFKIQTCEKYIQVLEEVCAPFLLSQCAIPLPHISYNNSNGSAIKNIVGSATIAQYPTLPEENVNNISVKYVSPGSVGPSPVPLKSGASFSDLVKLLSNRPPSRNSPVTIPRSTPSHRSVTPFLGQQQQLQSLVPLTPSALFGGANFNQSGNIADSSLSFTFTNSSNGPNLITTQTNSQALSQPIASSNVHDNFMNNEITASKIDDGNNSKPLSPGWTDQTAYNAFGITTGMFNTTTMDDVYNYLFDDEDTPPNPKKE
# How it was run: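 This background-control endpoint measures GAL4-driven reporter mRNA via RT-PCR and capillary electrophoresis of labelled fragments. Transiently transfected HepG2 cells were treated 24 h, with 3 nM 6-alpha-fluorotestosterone included, and gain-of-signal was fitted against DMSO.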
# [8] = STM_H9_NormalizedViability: Cytotoxicity Assessment at 120 hours in the Stemina devTOX quickPredict H9 human embryonic stem cell (hESC)-based Assay (AID 2283784)
# How it was run: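 Here, H9 cells received test compound with daily medium renewal. Each plate included methotrexate references (1uM, 5 nM), 0.1% DMSO and media blanks; CellTiter-Fluor RFU was normalized to DMSO.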
# [9] = target: AR (gene 367) (UniProt P10275); test: ACEA_AR_agonist_80hr: ACEA Biosciences xCELLigence Real-Time Cell Analysis on Androgen Receptor Agonism for Proliferation (AID 2283783);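 further: hits increase impedance growth signal above DMSO baseline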
# Chain of AR (gene 367) (P10275 whole entry, looked up): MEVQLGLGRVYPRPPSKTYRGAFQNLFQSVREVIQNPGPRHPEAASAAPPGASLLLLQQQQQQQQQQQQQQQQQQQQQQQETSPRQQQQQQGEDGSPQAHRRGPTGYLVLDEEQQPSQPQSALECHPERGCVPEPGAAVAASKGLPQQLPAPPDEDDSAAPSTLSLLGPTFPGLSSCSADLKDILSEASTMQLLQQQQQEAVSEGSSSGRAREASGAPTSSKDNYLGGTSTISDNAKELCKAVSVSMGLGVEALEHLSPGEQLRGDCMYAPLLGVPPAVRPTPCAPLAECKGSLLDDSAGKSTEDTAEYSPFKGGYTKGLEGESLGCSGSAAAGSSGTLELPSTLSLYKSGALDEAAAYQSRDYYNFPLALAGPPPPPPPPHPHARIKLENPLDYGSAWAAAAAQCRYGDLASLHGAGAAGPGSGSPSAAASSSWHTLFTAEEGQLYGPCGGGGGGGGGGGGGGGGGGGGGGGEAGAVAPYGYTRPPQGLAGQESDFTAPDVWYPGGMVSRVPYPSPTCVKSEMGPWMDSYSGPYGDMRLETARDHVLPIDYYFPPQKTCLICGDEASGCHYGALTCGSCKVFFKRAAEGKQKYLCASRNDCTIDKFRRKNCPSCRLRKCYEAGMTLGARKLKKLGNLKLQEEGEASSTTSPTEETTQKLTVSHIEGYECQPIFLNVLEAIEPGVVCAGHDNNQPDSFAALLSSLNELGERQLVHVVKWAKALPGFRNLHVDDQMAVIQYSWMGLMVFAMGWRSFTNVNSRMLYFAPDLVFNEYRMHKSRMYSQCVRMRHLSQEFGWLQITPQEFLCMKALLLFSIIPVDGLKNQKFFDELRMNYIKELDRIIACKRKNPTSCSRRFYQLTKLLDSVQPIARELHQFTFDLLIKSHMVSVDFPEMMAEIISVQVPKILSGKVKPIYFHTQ
# How it was run: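 Impedance (RT-CES) growth signal at 80 h post-dose; 22Rv1 cells, 8-pt 1:4 series, top 100 uM final, DMSO ≤0.5%; duplicate plates; gain-of-signal fit relative to DMSO baseline.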
# [10] = target: AR (gene 367) (UniProt P10275); test: ACEA_AR_antagonist_80hr: ACEA Biosciences xCELLigence Real-Time Cell Analysis on Androgen Receptor Antagonism for Proliferation (AID 2283787);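 further: 22Rv1 human prostate cancer cells with growth followed by electrical impedance; hits lower the impedance growth signal relative to DMSO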
# How it was run: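 Measures real-time proliferation of 22Rv1 prostate cancer cells by electrode impedance at 80 hours after dosing. Test articles ran at eight concentrations (1:4 steps, top 100 uM final) in biological duplicate.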
structure (smiles),measurement,setting,value
Clc1ccc(Cl)cc1,outcome,[1],inactive
N#Cc1ccc(N(CC(N)=O)CC(F)(F)F)cc1C(F)(F)F,outcome,[1],inactive
O=C(O)C(F)(F)C(F)(F)C(F)(F)C(F)(F)C(F)(F)F,outcome,[1],inactive
Cc1ccccc1[N+](=O)[O-],outcome,[1],inactive
CN(C)c1nc(=O)n(C2CCCCC2)c(=O)n1C,outcome,[1],inactive
Cc1ccc(O)c(C)c1,outcome,[1],inactive
Cc1cccc(C)c1N,outcome,[1],inactive
C[C@]12CCC(=O)C=C1CC[C@@H]1[C@@H]2CC[C@@]2(C)[C@H]1CC[C@]2(C)O,AC50,[2],1.76 nM (active)
same,AC50,[3],1.8 nM (active)
same,outcome,[4],inactive
same,outcome,[5],inactive
O=S(=O)(O)C(F)(F)C(F)(F)C(F)(F)C(F)(F)C(F)(F)C(F)(F)F,outcome,[1],inactive
O=C(O)C(F)(F)C(F)(F)C(F)(F)C(F)(F)C(F)(F)C(F)(F)C(F)(F)C(F)(F)C(F)(F)F,AC50,[1],78.6 µM (active) and 125 µM (active)
CC(c1ccc(O)cc1)(c1ccc(O)cc1)c1ccc(O)cc1,AC50,[1],88.3 µM (active)
CCCCCCCCCc1ccc(O)cc1,AC50,[1],21.8 µM (active) and 25.4 µM (active) and 28.8 µM (active)
ClC1=C(Cl)[C@]2(Cl)[C@@H]3[C@@H](Cl)[C@H]4O[C@H]4[C@@H]3C1(Cl)C2(Cl)Cl,AC50,[1],73 µM (active)
OCC(O)CO,outcome,[1],inactive
C[C@]12CCC(=O)C=C1CC[C@@H]1[C@@H]2CC[C@]2(C)C(=O)CC[C@@H]12,AC50,[2],4.61 nM (active) and 4.8 nM (active)
same,AC50,[3],658 nM (active)
same,AC50,[6],16.4 nM (active) and 8 nM (active)
same,outcome,[7],inactive
same,outcome,[4],inactive
same,outcome,[5],inactive
O=S(=O)(O)C(F)(F)C(F)(F)C(F)(F)C(F)(F)F,outcome,[1],inactive
Sc1ccccc1,outcome,[1],inactive
ClC(Cl)=C(c1ccc(Cl)cc1)c1ccc(Cl)cc1,AC50,[2],5500 nM (active)
same,AC50,[1],80.6 µM (active) and 29.5 µM (active) and 74.7 µM (active)
CCC(C)(c1ccc(O)cc1)c1ccc(O)cc1,AC50,[1],87.5 µM (active) [middle of 4 runs]
CCOP(=S)(OCC)SCSC(C)(C)C,AC50,[1],92.7 µM (active)
CC(C)(c1ccccc1)c1ccc(O)cc1,AC50,[2],412 nM (active)
same,AC50,[1],50 µM (active) and 24.3 µM (active) and 88.6 µM (active)
same,AC50,[6],227 nM (active)
same,outcome,[7],inactive
Oc1ccc(C(c2ccc(O)cc2)(C(F)(F)F)C(F)(F)F)cc1,AC50,[2],109 nM (active) and 71.2 nM (active)
same,AC50,[1],83.7 µM (active) and 72 µM (active) and 73.8 µM (active)
same,outcome,[8],inactive
same,outcome,[7],inactive
same,outcome,[4],inactive
same,outcome,[5],inactive
Clc1ccc(C(c2ccccc2Cl)C(Cl)(Cl)Cl)cc1 (stereo not given),AC50,[2],713 nM (active)
same,AC50,[1],42.8 µM (active) and 53.5 µM (active) and 50.9 µM (active)
same,AC50,[8],88.7 µM (active)
same,outcome,[6],inactive
same,outcome,[7],inactive
Cc1cc2c3c(c1)C(c1ccccc1)=N[C@@H](NC(=O)c1ccncc1)C(=O)N3CC2,outcome,[1],inactive
O=C(NC(=O)c1cc(F)c(F)cc1Cl)Nc1cc(F)ccc1N1CCC(C(=O)O)CC1,outcome,[1],inactive
Nc1ccc(-c2ccc(N)cc2)cc1,outcome,[1],inactive
COc1ccc(O)c(C(C)(C)C)c1,AC50,[1],64.6 µM (active)
O=C(NC(=O)c1c(F)cccc1F)Nc1cc(Cl)c(OC(F)(F)C(F)F)c(Cl)c1,outcome,[9],inactive
same,AC50,[10],50 µM (active)
